An excerpt weighted towards active compounds, which were near 3.5% of everything screened.
FBW7 act = FBW7 E3 ligase activators, primary screen, biochemical, AlphaScreen, human; normalized activity (activation), % at 26.1 µM; 0.13% of 650,000 active; AlphaScreen FBW7–phospho-cyclin E peptide binding, activator screen; in the data active = normalized activity above about 1.9%;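 also: purified mutant Fbw7 with reduced substrate affinity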
TEAD-YAP block = TEAD-YAP interaction inhibition, primary screen, TEAD-YAP interaction inhibitor project, luminescence, HEK-TIYL cells. 1.4% of 640,000 active. inhibition, % at 9.12 µM. TEAD-Gal4/YAP UAS-luciferase luminescence; in the data active = inhibition above about 32%;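 also: 0% = median of test compound wells and 100% = reference inhibitor wells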
MITF inh = MITF inhibitors, primary screen, biochemical, AlphaScreen, human. Microphthalmia-associated transcription factor (Homo sapiens), O75030. AlphaScreen MITF homodimerization, bead proximity signal. inhibition, % at 2.6 µM. 0.91% of 650,000 active; in the data active = inhibition above about 50%;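 also: 0% = vehicle wells with protein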
GPR151 activ = activators of human GPR151, primary screen, cell-based, PathHunter beta-arrestin, luminescence; G-protein coupled receptor 151 (Homo sapiens), Q8TDV0; PathHunter beta-arrestin GPR151 cells; activation, % at 11.2 µM; 1% of 650,000 active; in the data active = activation above about 4.9%;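 also: 0% = median of compound wells and 100% = cells with positive control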
GPR151 confirm = GPR151 activators, triplicate retest, confirmation, cell-based, PathHunter beta-arrestin, luminescence | AID 1508609, 2020 | shares compounds with GPR151 activ | GPR151 PathHunter beta-arrestin cells, 90 min; % of EA-reagent control over plate median | activation, % at 11.2 µM | 6,700 tested, under 10 active;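 active = mean percent activation across replicates above the confirmation screen cutoff of 4.91%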
GPR119 ag = GPR119 activators in beta-arrestin cells, counter-screen for GPR151 activator project, cell-based, PathHunter beta-arrestin, luminescence, triplicate; shares compounds with GPR151 activ; 90 min; 0 = compound-well median, 100 = enzyme-acceptor control; activation, % at 11.2 µM; 0.3% of 6,700 active;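 active = mean percent activation in the counterscreen above 29.09%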;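 also: counterscreen on off-target GPR119 to flag nonselective hits from the GPR151 activator screen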
Target sequence (Q8TDV5 whole entry, looked up): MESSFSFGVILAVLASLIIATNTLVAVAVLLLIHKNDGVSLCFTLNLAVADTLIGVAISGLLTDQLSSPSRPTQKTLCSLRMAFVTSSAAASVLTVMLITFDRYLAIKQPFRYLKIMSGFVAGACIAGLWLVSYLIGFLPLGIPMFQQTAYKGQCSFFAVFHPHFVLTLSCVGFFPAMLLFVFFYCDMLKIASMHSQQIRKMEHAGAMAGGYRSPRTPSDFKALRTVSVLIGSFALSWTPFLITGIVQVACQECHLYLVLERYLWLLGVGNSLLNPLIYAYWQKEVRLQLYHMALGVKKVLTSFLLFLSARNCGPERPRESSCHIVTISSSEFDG
* marks the source's active call; other numbers are inactive results; nt = no result given.

SMILES | FBW7 act | TEAD-YAP block | MITF inh | GPR151 activ | GPR151 confirm | GPR119 ag
O=C(NCCc1ccccc1)C(F)(F)C(F)F | 0 | 0 | 6 | 19* | 0 | 1
COc1ccc(NS(=O)(=O)c2cc3c(cc2C)N(C)CCO3)c(OC)c1 | 0 | 7 | 12 | 7.3* | 1 | 2
CCOc1ccc(CN2CCC(N3CCN(Cc4ccccc4)CC3)CC2)cc1 | 0 | 11 | 42 | 1 | nt | nt
CCc1nn(C(CC)C(=O)NC2CCCC2)c(=O)c2cc3oc(C)cc3n12 (configuration not stated) | 0 | 5 | 4 | 13* | 0 | -1
COc1ccc(-n2c(C)cc(/C=c3\sc4nc5ccccc5n4c3=O)c2C)cc1 | 0 | 12 | 2 | -1 | nt | nt
CCc1c(O)nc(SCC(=O)NC(C)(C)C)[nH]c1=O | 0 | 3 | 19 | -1 | nt | nt
O=C(/C=C/c1c(F)cccc1Cl)NCc1ccncc1 | 0 | -2 | -3 | 7.2* | -1 | -16
COc1ccc(N(CC(=O)Nc2ccccc2-c2ccccc2)S(C)(=O)=O)cc1 | 0 | -1 | 3 | 15* | -1 | -3
CC(=O)NC1=NN(C(C)=O)C(C)(c2ccc3ccccc3c2)S1 (configuration not stated) | 0 | 4 | 1 | 0 | nt | nt
COCCNC(=O)c1cc2c(=O)n3cccc(C)c3nc2n(Cc2ccco2)c1=N | 0 | -2 | 4 | -1 | nt | nt
COc1ccc(CNC(=O)COc2ncnc3c(Cl)cc(Cl)cc23)cc1 | 0 | 7 | 10 | 6.9* | 0 | 10
C/C(=N/O)c1ccc(NC2=C(N3CCCC3)C(=O)c3ccccc3C2=O)cc1 | -1 | 9 | -2 | 5.9* | 0 | 4
COc1cccc(C(=O)COC(=O)c2cccc(NC(=O)c3ccccc3)c2)c1 | 0 | -4 | -3 | 6.1* | 0 | -7
COc1ccc(/C=C2/C(=O)NC(=O)N(Cc3ccco3)C2=O)cc1OC | -1 | 4 | 33 | 1 | nt | nt
c1coc(CNc2nc3ccccc3n2CCN2CCOCC2)c1 | 0 | -19 | -11 | 9.8* | 0 | 19
N#Cc1ccc(Oc2ccc(-c3ccccc3)cc2)cc1C#N | 0 | 12 | 11 | -1 | nt | nt
CC(=O)NCCc1nc2ccccc2n1Cc1ccccc1Cl | 0 | 4 | -2 | 0 | nt | nt
COc1ccc(NC(=O)CSc2ccc([N+](=O)[O-])cn2)cc1Cl | 0 | 20 | 12 | 0 | nt | nt
Cc1nc2nc(C(=O)O)[nH]n2c(=O)c1Cc1ccccc1 | 0 | 14 | 8 | -1 | nt | nt
O=C(NCc1ccccc1)c1cnc(-c2ccccc2)s1 | 0 | -38 | 7 | 6.6* | 0 | -14
O=C(Nc1ccc2c(c1)CN(C(=O)CN1CCOC1=O)CC2)c1ccccc1Cl | 0 | 3 | -8 | 0 | nt | nt
CCOC(=O)C1=C(C)N=c2s/c(=C\c3ccc(O)cc3)c(=O)n2C1c1ccc2c(c1)OCO2 (configuration not stated) | 0 | -11 | -10 | 1 | nt | nt
O=C(CCc1ccccc1)Nc1ccnn1C1CCN(C(=O)C2=CCCC2)CC1 | 0 | -6 | -3 | 4 | nt | nt
COCc1nc2ccccc2n1CCc1noc(-c2ccc(OC)cc2)n1 | 1 | -2 | 2 | 3 | nt | nt
COc1ccccc1-c1nnc2sc(-c3ccc4c(c3)OCCO4)nn12 | -1 | 53* | -10 | 5.7* | 1 | 9
COc1cccc(NC(=O)C(CCSC)NC(=O)C2CCC(C)CC2)c1 (configuration not stated) | 0 | -7 | -4 | 10* | 1 | -2
COc1ccc(CN2C[C@@H]3C[C@@H](c4ccc5nonc5c4)N4CCC[C@@]34C2=O)cc1 | 0 | 0 | 17 | 5.4* | 0 | 4

Screens: PubChem BioAssay, The Scripps Research Institute Molecular Screening Center
